Tb PGK inh: blocks T. brucei phosphoglycerate kinase | P07378 | PGK/GAPDH coupled, Kinase-Glo luminescence, 60 min | Potency, µM (highest dose often 57.5 µM), without a hit: at the highest dose activity change, negative = inhibition, hits mostly inhibitors | hit rate 0.043% among 380,000 | AID 602233; note: % is set by controls: 0 for no effect and ±100 for the full control effect; nearly all actives have a fitted effect of over 60% in size
Target sequence (P07378 whole entry, looked up): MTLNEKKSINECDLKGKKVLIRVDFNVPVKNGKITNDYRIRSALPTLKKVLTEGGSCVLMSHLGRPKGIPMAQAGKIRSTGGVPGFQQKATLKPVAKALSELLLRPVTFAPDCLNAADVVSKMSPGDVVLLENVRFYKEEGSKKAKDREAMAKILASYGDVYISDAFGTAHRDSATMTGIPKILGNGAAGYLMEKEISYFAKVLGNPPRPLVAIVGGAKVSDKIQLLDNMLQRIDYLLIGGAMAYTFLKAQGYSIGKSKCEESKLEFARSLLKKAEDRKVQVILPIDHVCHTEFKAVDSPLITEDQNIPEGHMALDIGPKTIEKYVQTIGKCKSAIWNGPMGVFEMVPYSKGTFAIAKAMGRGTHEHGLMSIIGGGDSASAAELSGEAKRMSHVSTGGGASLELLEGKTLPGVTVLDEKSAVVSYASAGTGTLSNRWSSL
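Luminescent ATP detection (Kinase-Glo Plus) follows a 60-minute room-temperature incubation, with wells lacking PGK as controls. Buffer: 100 mM TEA (pH 7.6), 5 mM MgCl2, 0.01% Tween-20. Coupling enzyme GAPDH (100 nM final) supplies unstable 1,3-BPG in-well.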
Rango dissoc inh: prevents RanGTP from dissociating the Rango-importin beta complex; Biochemical FRET Rango-importin beta, RanGTP-induced dissociation; Potency, µM (doses to about 46.1 µM), for inactives: at the highest dose activity change, negative = inhibition; hit rate 0.071% among 340,000; AID 540253; calls by dose curve; note: % of control where 0% means no effect; nearly all actives have a fitted effect of over 45% in size
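Compounds sat 5 min at room temperature with 0.1 uM Rango biosensor plus 0.25 uM importin beta, then FRET pre-read. RanGTP-RCC1 (0.6 uM Ran, 2mM GTP, 0.2 uM RCC1) added for 45 min, and the CFP/YFP post-read measured blocked complex dissociation.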
PKM2 act: increases activity of human pyruvate kinase M2; Potency, µM (top dose mostly 57.5 µM), without a hit: at the highest dose activation, hits mostly activators; hit rate 0.34% among 260,000; purified PKM2, Kinase-Glo ATP luminescence, activation; response scale: 0% is enzyme alone, no compound; P14618; note: % is set by controls: 0 for no effect and ±100 for the full control effect; nearly all actives have a fitted effect of over 55% in size
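Purified hPK-M2 (>95%) run at intermediate activity with 0.1 mM ADP and 0.5 mM PEP in 50 mM imidazole pH 7.2, KCl, MgCl2; 1 h room temperature. ATP formed read by Kinase-Glo luminescence; normalized to uninhibited and no-enzyme controls.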
ELG1 DNA repair: ELG1-dependent DNA repair inhibition; hit rate 2.3% among 330,000; AID 504467; HEK293T ELG1-luciferase reporter, luminescence, 16 h; DNA damage induced by 5-fluorouridine; Potency, µM (highest dose often 46.1 µM), inactives show at the top dose activity change, negative = inhibition, usual class: inhibitors; note: % is set by controls: 0 for no effect and ±100 for the full control effect; nearly all actives have a fitted effect of over 55% in size
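Reporter activity after DNA damage by 5-fluorouridine is monitored. Compound-treated cells incubate 16 hr at 37 °C, then ONE-Glo is added for 30 min before luminescence reading.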
Tb PFK block: inhibitors of T. brucei phosphofructokinase; T. brucei PFK, ADP-Glo luminescence; Potency, µM (highest dose often 57.5 µM), for inactives: at the highest dose activity, negative = inhibition, actives largely listed as inhibitors; hit rate 0.17% among 330,000; AID 485367;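 note: 0% = uninhibited 1x PFK enzyme wells and -100% = no-enzyme wells; nearly all actives have a fitted effect of over 60% in size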
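In TEA buffer at pH 8.0 with 5 mM MgCl2, enzyme (1.25 nM) converted F6P (0.5 mM) and ATP (0.1 mM) for 45 min at room temperature. ADP product was read by luciferase luminescence.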
Rango complex inh: inhibitors of Rango-importin beta complex formation; Q14974; Rango CFP/YFP FRET sensor + importin beta, 45 min; Potency, µM (titrated, usually from 92.2 µM), for inactives: at the top dose inhibition of complex formation; hit rate 0.031% among 340,000; calls by dose curve;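 note: 0% = DMSO wells and 100% = buffer wells lacking importin beta; nearly all actives have a fitted effect of over 15% in size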
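FRET biosensor (snurportin 1 IBB flanked by EYFP and cerulean), 50 nM, with compound 5 min, then 0.125 microM importin beta in PBS, 1 mM DTT, 0.02% Tween-20, 0.1% BSA. CFP/YFP ratio read after 45 min at room temperature; pre-read flags interference.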
ELG1 FLuc counter: luciferase inhibition in cell-free luciferin readout for ELG1 hits. shares compounds with ELG1 DNA repair. cell-free firefly luciferase luminescence counter-screen, ViewLux. Potency, µM (top dose mostly 46.1 µM), without a hit: at the top dose activity change, negative = inhibition, most hits filed as inhibitors. hit rate 3% among 350. AID 624247; note: % is set by controls: 0 for no effect and ±100 for the full control effect
ELG1 Luc conf: inhibits ELG1-dependent DNA repair in HEK293T cells, confirmed | shares compounds with ELG1 DNA repair | HEK293T ELG1-luciferase levels, luminescence; cells co-treated with 5-fluorouridine | Potency, µM (series often up to 46.1 µM), for the others: at the highest dose activity change, negative = inhibition, hits mostly inhibitors | hit rate 68% among 670 | AID 624248; note: % is set by controls: 0 for no effect and ±100 for the full control effect; nearly all actives have a fitted effect of over 55% in size
ELG1-Luc MMS: confirmation of human ELG1 repair inhibitors, MMS stimulated | hit rate 53% among 670 | HEK293T luciferase-tagged ELG1 level, MMS stimulated | Potency, µM (series often up to 46.1 µM), without a hit: at the highest dose activity change, negative = inhibition, actives largely listed as inhibitors | shares compounds with ELG1 DNA repair; note: % is set by controls: 0 for no effect and ±100 for the full control effect; nearly all actives have a fitted effect of over 60% in size
ELG1 5FU viab: confirmation of ELG1 repair inhibitors: viability with 5FU | shares compounds with ELG1 DNA repair | cell viability with 5-FU, ELG1-dependent repair | Potency, µM (highest dose often 46.1 µM), inactives show at the highest dose activity change, negative = viability loss, most hits filed as cytotoxic | 670 tested, under 10 active | AID 624250;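 note: ELG1-luc HEK293T cells cotreated with 5-fluorouridine at 10 µM final; viability measured 16 h after compound addition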
ELG1 MMS cell: confirmation of ELG1 repair inhibitors: viability with MMS. Potency, µM (series often up to 46.1 µM), for inactives: at the highest dose activity change, negative = viability loss, most hits filed as cytotoxic. Cell viability with MMS, ELG1-dependent DNA repair. hit rate 33% among 670. shares compounds with ELG1 DNA repair;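 note: ELG1-luc HEK293T cells co-treated with 10 µM MMS; viability read 16 h after compound addition; % is set by controls: 0 for no effect and ±100 for the full control effect; nearly all actives have a fitted effect of over 60% in size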
ELG1 unstim viab: unstimulated viability counter-screen for ELG1 repair hits | shares compounds with ELG1 DNA repair | cell viability counter-screen, unstimulated, luminescence | Potency, µM (highest dose often 45.9 µM), for the others: at the highest dose activity change, negative = loss of viability, hits mostly cytotoxic | hit rate 8% among 900 | AID 624252;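 note: compound exposure lasted 16 hours before reading; % is set by controls: 0 for no effect and ±100 for the full control effect; nearly all actives have a fitted effect of over 55% in size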
FLuc enzyme: inhibits purified firefly luciferase, counter-screen for ELG1 hits; purified firefly luciferase, luminescence counter-screen; hit rate 10% among 350; shares compounds with ELG1 DNA repair; Potency, µM (titrated, usually from 57.5 µM), without a hit: at the top dose activity, negative = inhibition, usual class: inhibitors; note: % is set by controls: 0 for no effect and ±100 for the full control effect
Active calls of the source: *; [ ] = another dose, or the depositor's remark. Sampled rows, rich in hits. Any-hit rate of the full collection: about 2.4%. Unless noted, calls come from the whole dose curve; as a rule, active = well fitted curve in the direction sought with a large enough effect; inconclusive = small, poorly fitted or top-dose-only effect, or another doubt; inactive = no such curve, though single readings can be large; an effect the other way counts as inactive or inconclusive. Potency is the fitted concentration of half-maximal effect.

How did NC(=O)C1CCN(c2ccc(S(=O)(=O)N3CCC(Cc4ccccc4)CC3)cn2)CC1 do in these assays?
Tb PGK inh: 5%; Rango dissoc inh: 7%; PKM2 act: 3%; ELG1 DNA repair: inconclusive; Tb PFK block: -1%; Rango complex inh: -1%; ELG1 Luc conf: -15%; ELG1-Luc MMS: 2µM*; ELG1 5FU viab: -10%; ELG1 MMS cell: 2.5µM*; ELG1 unstim viab: inconclusive

How did CSc1cccc(NS(=O)(=O)c2ccc3c(c2)CCN3C(C)=O)c1 do in these assays?
Tb PGK inh: 0%; Rango dissoc inh: -9%; ELG1 DNA repair: inconclusive; Tb PFK block: 1%; Rango complex inh: 0%

Results for Cc1cccc(N=C2NC(=O)C(CO)(CO)S2)c1 ?
Tb PGK inh: 1%; Rango dissoc inh: 10%; PKM2 act: -7%; ELG1 DNA repair: 7%; Tb PFK block: 2%; Rango complex inh: 1%

What do the screens show for `CCCCc1cc(=O)oc2cc(OCC(=O)NCCN3CCOCC3)ccc12`?
Tb PGK inh: inactive; Rango dissoc inh: 0%; PKM2 act: 10%[0.46 µM]; ELG1 DNA repair: 5%; Tb PFK block: -4%; Rango complex inh: 1%

How did Cc1ccc(S(=O)(=O)N2CCOCC2)cc1C(=O)Nc1ccncc1 do in these assays?
Tb PGK inh: inactive; Rango dissoc inh: 32%; ELG1 DNA repair: -2%; Tb PFK block: -3%; Rango complex inh: -2%

What do the screens show for `Cc1cc(C)cc(NC(=O)CC(C)n2nc(C)cc2C)c1` (stereo not drawn)?
Tb PGK inh: 8%
